Laboratory results from PubChem BioAssay AID1159580 (chemical genetic matrix, 2015).
“And” between values parts separate entries of the source, which are not always exact repeats. Equal values may be shown once. Hit rate of the full screen: of about 5,500 compounds, about 2,000 (36%) were called active. Inconclusive results (about 18%) are left out. No stated cut-off is given here; in the data, active means normalized growth mostly below about 0.91 (no sharp cut-off); inconclusive means no clear call, values can overlap the other calls; inactive means mostly above about 0.92. The list shows a part of the results.

Assay: chemical genetic growth profiling, strain panel (AID 1159580);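 further: tested at 20 µM; growth read once vehicle control cultures reached saturation at 30 °C; 1 = growth at the plate median or of vehicle wells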
Conditions: S. cerevisiae deletion strains, growth OD

Measured: normalized growth

NC(N)=NC(N)=Nc1ccccc1
inactive: locus YAL013W, strain DEP1, stronger effect = lower value 1.01 and 0.984 | locus YAL021C, strain ccr4, stronger effect = lower value 1 | locus YAL026C, strain drs2, stronger effect = lower value 0.998 | locus YAL030W, strain snc1, stronger effect = lower value 1.01 | locus YAL040C, strain CLN3, stronger effect = lower value 1.08 | locus YBL061C, strain skt5, stronger effect = lower value 1 | locus YBR009C, strain hhf1, stronger effect = lower value 0.979 | locus YBR021W, strain FUR4, stronger effect = lower value 1.02 | locus YBR023C, strain chs3, stronger effect = lower value 1 | locus YBR171W, strain sec66, stronger effect = lower value 1 | locus YBR229C, strain ROT2, stronger effect = lower value 1.01 | locus YBR231C, strain swc5, stronger effect = lower value 0.987 | locus YBR279W, strain paf1, stronger effect = lower value 1 | locus YCL011C, strain gbp2, stronger effect = lower value 1 | locus YCL016C, strain dcc1, stronger effect = lower value 1 | locus YCL029C, strain bik1, stronger effect = lower value 0.995 | locus YCL061C, strain MRC1 (second series), stronger effect = lower value 1 | locus YCL061C, strain MRC1, stronger effect = lower value 0.993 | locus YCL069W, strain vba3, stronger effect = lower value 1 | locus YCR088W, strain abp1, stronger effect = lower value 1.01 | locus YDL005C, strain med2, stronger effect = lower value 0.998 | locus YDL035C, strain GPR1, stronger effect = lower value 1.01 | locus YDL040C, strain nat1, stronger effect = lower value 0.991 | locus YDL074C, strain BRE1, stronger effect = lower value 1.02 | locus YDL101C, strain DUN1, stronger effect = lower value 1.02 | locus YDL134C, strain PPH21, stronger effect = lower value 1.01 | locus YDL185W, strain tfp1, stronger effect = lower value 0.996 | locus YDL192W, strain arf1, stronger effect = lower value 0.998 | locus YDR001C, strain nth1, stronger effect = lower value 0.998 | locus YDR069C, strain doa4, stronger effect = lower value 0.995 | locus YDR101C, strain arx1, stronger effect = lower value 1.02 | locus YDR137W, strain rgp1, stronger effect = lower value 0.981 | locus YDR150W, strain NUM1, stronger effect = lower value 0.998 | locus YDR159W, strain sac3, stronger effect = lower value 0.961 | locus YDR162C, strain NBP2, stronger effect = lower value 1.01 | locus YDR195W, strain ref2 0.948 | locus YDR297W, strain sur2, stronger effect = lower value 0.999 | locus YDR318W, strain mcm21, stronger effect = lower value 0.992 | locus YDR334W, strain swr1, stronger effect = lower value 1 | locus YDR335W, strain msn5, stronger effect = lower value 1 | locus YDR363W, strain ESC2, stronger effect = lower value 1.02 | locus YDR388W, stronger effect = lower value 1 | locus YDR392W, strain spt3, stronger effect = lower value 0.903 | locus YDR502C, strain sam2, stronger effect = lower value 0.993 | locus YEL003W, strain gim4, stronger effect = lower value 0.998 | locus YEL037C, strain rad23, stronger effect = lower value 1.01 | locus YEL061C, strain CIN8 (second series), stronger effect = lower value 0.996 | locus YEL061C, strain CIN8, stronger effect = lower value 1.01 | locus YER002W, strain NOP16, stronger effect = lower value 1.03 | locus YER015W, strain faa2, stronger effect = lower value 0.998 | locus YER016W, strain bim1, stronger effect = lower value 0.999 | locus YER110C, stronger effect = lower value 0.986 | locus YER111C, strain swi4, stronger effect = lower value 0.996 | locus YER155C, strain BEM2 (second series), stronger effect = lower value 0.964 | locus YER155C, strain BEM2, stronger effect = lower value 1 | locus YER167W, strain BCK2, stronger effect = lower value 1.01 | locus YFR010W, strain ubp6, stronger effect = lower value 1.01 | locus YGL078C, strain dbp3, stronger effect = lower value 0.997 | locus YGL086W, strain mad1, stronger effect = lower value 0.997 | locus YGL167C, strain pmr1, stronger effect = lower value 0.993 | locus YGL173C, strain kem1, stronger effect = lower value 0.991 | locus YGL227W, strain vid30, stronger effect = lower value 0.997 | locus YGL240W, strain doc1, stronger effect = lower value 0.964 | locus YGL248W, strain PDE1, stronger effect = lower value 1.02 | locus YGL253W, strain hxk2, stronger effect = lower value 1.01 | locus YGR078C, strain PAC10, stronger effect = lower value 1.01 | locus YGR135W, strain pre9, stronger effect = lower value 0.995 | locus YGR229C, strain SMI1, stronger effect = lower value 0.985 | locus YGR252W, strain gcn5, stronger effect = lower value 0.993 | locus YHR013C, strain ard1, stronger effect = lower value 0.952 | locus YHR027C, strain rpn1, stronger effect = lower value 1 | locus YHR030C, strain SLT2, stronger effect = lower value 1.01 and 1 | locus YHR079C, strain IRE1 (second series), stronger effect = lower value 0.988 | locus YHR079C, strain IRE1, stronger effect = lower value 1 | locus YHR094C, strain hxt1, stronger effect = lower value 0.987 | locus YHR129C, strain ARP1, stronger effect = lower value 1.01 | locus YHR142W, strain chs7, stronger effect = lower value 1.03 | locus YHR200W, strain rpn10, stronger effect = lower value 0.997 | locus YIL066C, strain RNR3, stronger effect = lower value 1.02 | locus YIL073C, strain SPO22, stronger effect = lower value 0.989 | locus YIL125W, strain kgd1, stronger effect = lower value 0.988 | locus YIR030C, strain dcg1, stronger effect = lower value 0.996 | locus YJL092W, strain hpr5, stronger effect = lower value 1 | locus YJL095W, strain BCK1 (second series), stronger effect = lower value 1.01 | locus YJL095W, strain BCK1, stronger effect = lower value 1.03 and 0.993 | locus YJL115W, strain asf1, stronger effect = lower value 1 | locus YJL129C, strain trk1, stronger effect = lower value 1.02 | locus YJL134W, strain LCB3, stronger effect = lower value 1.01 | locus YJL154C, strain vps35, stronger effect = lower value 1.01 | locus YJL164C, strain tpk1, stronger effect = lower value 1 | locus YJL166W, strain qcr8, stronger effect = lower value 0.992 | locus YJL168C, strain set2, stronger effect = lower value 0.994 | locus YJL187C, strain SWE1 (second series), stronger effect = lower value 1.02 | locus YJL187C, strain SWE1, stronger effect = lower value 1 | locus YJR043C, strain POL32, stronger effect = lower value 1.01
